Inconclusive results are not listed. A call without a number means that no potency is given here. Active and inactive are the calls of the source. The call rests on the fitted dose curve.
Potency means the concentration at half of the fitted maximal effect.

The target in the assay is Retinoic acid receptor RXR-alpha (Homo sapiens) (UniProt P19793). Nature of the assay: qHTS assay to identify small molecule agonists of the RXR signaling pathway (AID 1159527). Further: nearly all actives have a fitted effect of over 35% in size. The conditions noted are these: HEK293T RXRa-UAS-bla, beta-lactamase ratio, 16 h; series mostly up to 76.8 µM. The source says: U.S. Tox21 Program National Center for Advancing Translational Sciences [NCATS] NIH Chemical Genomics Center [NCGC] U.S. Environmental Protection Agency [EPA] National Institutes of Environmental Health Sciences [NIEHS] National Toxicology Program [NTP] U.S. Food and Drug Administration [FDA] Tox21 Assay Overview: The Retinoid X receptor (RXR), a nuclear hormone receptor expressed in liver, spleen, placenta, epidermis, central nervous system. These receptors are able to form homo and heterodimers with other nuclear receptors and due to this heterodimerizing ability, RXR functions as master regulators producing diverse physiological effects. Three subtypes of RXR exist; alpha, beta and gamma. Retinoid X receptor alpha (RXR-alpha) has potential roles in metabolic signaling pathways, skin alopecia, dermal cysts, cardiac development, insulin sensitization etc. Therefore screening environmental chemicals on RXR-alpha signaling can be used for the studies focused on such therapeutic applications. For quantification of RXR-alpha ligands signaling, GeneBLAzer RXR alpha-UAS-bla HEK 293T (Life Technologies, Carlsbad, CA) cells containing a beta-lactamase reporter-gene under control of Retinoid X receptor-alpha response element were used to screen Tox21 10K library.
Chain of Retinoic acid receptor RXR-alpha (Homo sapiens) (P19793 whole entry, looked up): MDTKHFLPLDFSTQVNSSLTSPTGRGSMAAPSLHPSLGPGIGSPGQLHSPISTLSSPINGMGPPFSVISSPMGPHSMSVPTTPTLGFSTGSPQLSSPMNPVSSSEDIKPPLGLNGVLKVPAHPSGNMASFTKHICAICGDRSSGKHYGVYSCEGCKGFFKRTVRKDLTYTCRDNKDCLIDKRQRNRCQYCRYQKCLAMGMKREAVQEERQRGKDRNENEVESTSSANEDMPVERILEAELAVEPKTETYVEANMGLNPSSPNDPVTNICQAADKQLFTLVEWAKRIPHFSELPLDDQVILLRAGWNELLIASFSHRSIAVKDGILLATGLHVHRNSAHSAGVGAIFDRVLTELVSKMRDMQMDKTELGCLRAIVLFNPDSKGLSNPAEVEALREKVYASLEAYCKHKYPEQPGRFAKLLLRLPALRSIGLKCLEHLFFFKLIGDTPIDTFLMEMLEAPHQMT
Tox21 Assay Protocol Summary: RXR-alpha HEK 293T cells were dispensed at 2,000 cells/6 uL of assay medium containing 2% charcoal-stripped FBS using a Multidrop Combi (ThermoFisher Scientific, Waltham, MA) dispenser. The assay was performed in black wall/clear-bottom 1536-well plates (Greiner Bio-One North America Inc. Monroe, NC). 9-cis retinoic acid was used as a positive control in the agonist mode screen. After the assay plates were incubated at 37 C and 5% CO2 for 5 hr, 23 nL of compounds dissolved in DMSO, positive controls or DMSO only were transferred to the assay plate by a Pintool station (Kalypsys, San Diego, CA). The assay plates were incubated at 37 C and 5% CO2 for 16 hr. One uL of LiveBLAzer B/G FRET substrate (Life Technologies) was added using a Flying Reagent Dispenser (Aurora Discovery, San Diego, CA) and the plates were incubated at room temperature for 2 hr. Fluorescence intensity (405 nm excitation, 460/530 nm emission) was measured using an Envision plate reader (PerkinElmer, Shelton, CT).
For `CC(=O)OCC1=C(C(=O)O)N2C(=O)[C@@H](N)[C@H]2SC1`, the activation was -0.797% [at 15.8 µM] (inactive). Regarding `NC(=O)OCCCc1ccccc1`, the Potency entry is “inactive”. In the case of `C/C=C/CC#N`, the Potency entry is “inactive”. Regarding `CN(C)C1CCCCC1`, the Potency entry is “inactive”. Consider `O=C(NC(O)C(Cl)(Cl)Cl)NC(O)C(Cl)(Cl)Cl` (stereo not given), for which the Potency result was “inactive”.

Take `COc1cc(CC(C)N)cc(OC)c1OC` (stereo not given): the Potency entry is “inactive”. In the case of `CCOC1Oc2ccc(OS(C)(=O)=O)cc2C1(C)C` (stereo not given), the Potency entry was “inactive”. `O=C/C=C/c1ccco1`: the Potency result was “inactive”. On the same count and under the same terms, the value for `CC(C)N(Cc1ccccc1)C(=O)C(C)(C)C` was “inactive”.

For `N#CN=C1SCCN1Cc1ccc(Cl)nc1`, the Potency was 38.9 µM (active). On the same count and under the same terms, the value for `ClCC1CO1` (stereo not given) was “inactive”; that for `O=C1CCCCC1Cl` (stereo not given) was “inactive”; that for `C=C(C)[C@H]1CN[C@H](C(=O)O)[C@H]1CC(=O)O` was “inactive”. The same measure, in the same setting: the value for `OP(O)c1ccccc1` was “inactive”. With `CC(C)c1ccc(O)cc1`, the Potency entry is “inactive”.

Take `CCN1CCCC1CNC(=O)C(O)(c1ccccc1)c1ccccc1` (stereo not given): the Potency entry is “inactive”.

For the compound `COc1ccc2c(C(=O)c3ccc(Cl)cc3)c(C)n(CC(=O)O)c2c1`, the Potency entry is “inactive”. Regarding `O=C1C2CC=CCC2C(=O)N1SC(Cl)(Cl)Cl` (stereo not given), the Potency result was “inactive”.

On to `CC(Cc1ccccc1)NCCCCl` (stereo not given), for which the Potency entry was “inactive”. On the same count and under the same terms, as for `NCCOS(=O)(=O)O`, the entry is “inactive”; as for `C[C@@H](N)[C@@H](O)c1ccccc1`, “inactive”. `Brc1c(Br)c(Br)c(Br)c(Br)c1Br`: the activation is 13.1% [at 6.98 µM] (inactive). For the compound `CCc1ccc(C2CCNCC2)cc1`, the Potency result is “inactive”. Take `C=CCc1cc(OC)c2c(c1)OCO2`: the Potency entry is “inactive”. On the same count and under the same terms, the value for `CCc1cc(OC)c(C[C@H](C)N)cc1OC` was “inactive”; that for `CCOC(=O)COc1ccc(Cl)cc1Cl` was “inactive”; that for `CCCN1CCC[C@@H]2Cc3nc(N)ncc3C[C@H]21` was “inactive”.

On to `Cc1ccc(-c2nc3ccc(C)cn3c2CC(=O)N(C)C)cc1`, for which the Potency entry was “inactive”. On the same count and under the same terms, as for `Oc1ccc2c3c1O[C@H]1[C@@H](O)C=C[C@H]4[C@@H](C2)NCC[C@@]341`, the entry is “inactive”; as for `c1ccc2c(c1)CCNC2`, “inactive”. Regarding `CCC(C(N)=O)N1CCCC1=O` (stereo not given), the Potency result is “inactive”. Same read-out and setting: as for `CC[C@@H](CO)NC(=O)[C@@H]1C=C2c3cccc4[nH]cc(c34)C[C@H]2N(C)C1`, the entry is “inactive”; as for `CC(C)(O)C(Cl)(Cl)Cl`, “inactive”; as for `NNCc1ccccc1`, 22.3 µM (active). Same read-out and setting: as for `CCNc1nc(Cl)nc(NC(C)(C)C)n1`, the entry is “inactive”.

Turning to `CC(C)[N+](C)(CCC(C(N)=O)(c1ccccc1)c1ccccc1)C(C)C`, the Potency entry is “inactive”.

As for `CNC(=O)NC(O)C(Cl)(Cl)Cl` (stereo not given), the Potency result is “inactive”. On the same count and under the same terms, the value for `CCN(CC)CCOC(=O)C(O)(c1ccccc1)c1ccccc1` was “inactive”; that for `CC[C@@H](CO)NC(=O)[C@@H]1C=C2c3cccc4c3c(cn4C)C[C@H]2N(C)C1` was “inactive”; that for `CC(Cl)(Cl)Cl` was “inactive”.

Values taken from PubChem BioAssay (Tox21).
